# esBAF inh – Bmi1 luciferase reporter increase in mESCs, primary screen, esBAF inhibitor project, mouse ES cells, Bmi1 luciferase knock-in, single point. 24 h; 100% = twice the neutral-well signal. reporter increase, % at 12.5 µM. hit rate 2% among 350,000; in the data active means activation above about 40%; inconclusive means no clear call, values can overlap the other calls;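 further: 0% = median of the plate's neutral control wells and 100% = double that signal; a rise in the Bmi1 reporter signal indicates esBAF inhibition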
# Vif inh – HIV Vif self-association inhibitors, primary screen, imaging, HEK293T, single point | HEK293T cells, Vif self-association by quenched fluorescence, 24 h | inhibition, % at 7.49 µM | hit rate 0.35% among 340,000 | AID 602346, 2012; in the data active means inhibition above about 50%, passing the limit was not always enough; inconclusive means no clear call, values can overlap the other calls; inactive means below about 31%
# MITF TRPM1 HTS – activators of MITF-driven TRPM1 promoter reporter, primary screen, cell-based, SK-MEL-5, luciferase, single point; SK-MEL-5 TRPM1-promoter luciferase, 24 h; % of positive control, neutral wells = 0; activation, % at 12.5 µM; hit rate 0.75% among 300,000; AID 588334, 2011;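 active means mean activation of at least 80% with every replicate also reaching 80%; inconclusive means mean reaches 80% but some replicate falls short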;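 further: 0% = neutral control wells and 100% = parthenolide positive control wells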
# Wnt act – Wnt/beta-catenin pathway activators, primary screen, cell-based, plate reader, single point | activation, % at 9.35 µM | hit rate 1.2% among 300,000 | Wnt/beta-catenin reporter cell assay, activator; in the data active means activation above about 30%, passing the limit was not always enough; inconclusive means no clear call, values can overlap the other calls;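 further: 0% = neutral control wells and 100% = positive control wells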
# PvdQ inh – P. aeruginosa PvdQ acylase inhibitors, primary screen, biochemical, fluorescence, plate reader and imaging, single point | inhibition, % at 10 µM | purified PvdQ acylase | hit rate 0.063% among 340,000 | AID 488965, 2010; in the data active means inhibition above about 30%, passing the limit was not always enough; inconclusive means no clear call, values can overlap the other calls;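 further: 0% = vehicle neutral wells and 100% = reference inhibitor wells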
# N-glyco inh – increase of ERlucT glycosylation luciferase signal, primary screen, N-linked glycosylation inhibitor project, D54 ERlucT cells, luminescence, set 2; D54 ERlucT glycosylation luciferase reporter, 24 h; percent of 100 nM tunicamycin response; reporter increase, % at 12.5 µM; hit rate 0.23% among 360,000; AID 588692, 2011;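 active means mean luciferase reporter signal, scaled so untreated is 0 and the glycosylation-blocking control 100, at or above a set limit in every replicate; inconclusive means mean reaches the limit but not every replicate does; inactive means mean below the limit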;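 further: luciferase carries N-glycosylation sites so blocking glycosylation raises the light; 0% = median of neutral control wells and 100% = median of 100 nM tunicamycin wells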
# Starred values were filed as active, the others as inactive; u = inconclusive; x = not tested or not shown. In the library only some 2.9% were active in any assay of this set; here they are far more common.
SMILES,esBAF inh,Vif inh,MITF TRPM1 HTS,Wnt act,PvdQ inh,N-glyco inh
CNC[C@H]1OCCCC[C@@H](C)Oc2ccc(NS(=O)(=O)c3ccccc3)cc2C(=O)N([C@@H](C)CO)C[C@H]1C,-0.4,x,x,x,x,x
COc1ccccc1CC(=O)Nc1ccon1,11.4,56.1*,x,-0.9,9.2,0.7
CCOC(=O)c1ccc(N/C=C\C(=O)c2cccc(OC)c2)cc1,x,-6.0,96.0*,x,8.5,-2.4
O=C(Nc1ccc(F)c(F)c1)c1ccccc1,41.7*,3.0,46.9,21.4,-14.6,-1.9
c1ccc2sc(-c3ccncc3)nc2c1,x,7.4,69.5,42.5*,-11.7,1.6
O=C(c1cccc(F)c1)N1CCc2ccccc2C1,x,x,18.5,x,-13.3,x
NS(=O)(=O)c1ccc(CCNC(=O)C2CCN(C(=O)Nc3ccccc3)CC2)cc1,2.9,55.0*,-10.6,2.5,6.9,0.1
Brc1ccc(-c2noc(CCc3ccccc3)n2)cc1,17.8,-1.2,19.9,1.6,5.4,2.2
S=C1NC2=C(CCCC2=C2SCCS2)C(c2ccccc2)N1 (stereo unspecified),x,10.0,3.2,-2.2,-25.3,414.5*
CC(=O)c1sc(NC(=O)c2ccc(C)c(C)c2)nc1C,x,-7.7,64.1,16.1,-5.3,-9.1
O=C(C[C@@H]1CC[C@H]2[C@@H](COC[C@H](O)CN2Cc2nccs2)O1)N1CCC(Cc2ccccc2)CC1,8.5,x,x,x,x,x
CC(C)NC(=O)Nc1cccc2c1O[C@@H](CN(C)C(=O)Nc1cccc3ccccc13)[C@@H](C)CN([C@H](C)CO)C2=O,-3.5,x,x,x,x,x
CC1(C)CC(=O)C=C(c2ccc(Oc3ccccc3)cc2)C1,68.4*,1.1,70.3,26.4,-9.0,-3.1
Cc1ccc(-c2csc(C(O)c3ccccc3)n2)cc1C (stereo unspecified),52.6*,-9.6,x,1.7,x,-2.5
C/C=C/c1ccc([C@H]2[C@@H](CO)N(C(=O)Cc3cccnc3)[C@H]2CNC(C)=O)cc1,3.8,x,x,x,x,x
CC(=O)c1ccc(OCc2cc(C(=O)NC(C)c3cnn(C)c3)no2)cc1 (stereo unspecified),11.4,1.1,28.9,20.3,-13.3,-1.9
O=[N+]([O-])c1ccccc1N/N=C\c1ccccc1Cl,62.3*,x,40.9,x,3.3,1.2
COc1ccc(/C=C/C(=O)c2ccccc2O)cc1,86.9*,-4.5,140.7*,x,12.9,3.5
O=C(c1ccccc1)N1C[C@H]2[C@@H](c3ccccc31)[C@H](CO)N2C(=O)Nc1ccccc1Cl,-3.1,x,x,x,x,x
CC(=O)N1C[C@@H]2[C@H](c3ccccc31)[C@H](CO)N2C(=O)c1ccc(F)cc1,-1.3,x,x,x,x,x
O=C(COC(=O)c1cccc(-n2cnnn2)c1)c1ccc(Br)cc1,48.8*,3.0,21.8,23.2,-9.3,0.7
C[C@H]1CN([C@@H](C)CO)S(=O)(=O)c2ccc(-c3ccc(F)cc3)cc2O[C@H]1CN(C)S(C)(=O)=O,2.5,x,x,x,x,x
COc1ccccc1CN1[C@@H]2CN(C(=O)C3CCCCC3)c3ccccc3[C@@H]2[C@@H]1CO,-1.6,x,x,x,x,x
C[C@H](CO)N1C[C@H](C)[C@H](CN(C)C(=O)Nc2ccc(F)cc2)OCCCC[C@H](C)Oc2ccc(NC(=O)NC3CCCCC3)cc2C1=O,3.5,x,x,x,x,x
O=C(Nc1ccc2c(c1)CCC2)c1cccc(F)c1,x,-2.5,94.8*,21.2,-8.2,-6.2
CCN1CCN(c2nnc(-c3ccccc3)c3ccccc23)CC1,-8.0,-4.7,-2.8,-0.1,-18.5,-6.8
CCN(CC)C(=S)SCC(=O)c1ccc(F)cc1,48.4*,-5.4,76.2,u,9.0,-4.8
COc1ccc(OC)c(COC(=O)c2cc([N+](=O)[O-])ccc2N2CCOCC2)c1,4.0,-24.5,-10.9,-5.9,-9.3,6.8
Cc1cccc(-c2noc(Cc3ccccc3)n2)c1,102.9*,-2.5,u,19.4,7.2,-2.3
COc1ccc(S(=O)(=O)N[C@H]2CC[C@@H](CC(=O)N3CCc4ccccc4C3)O[C@@H]2CO)cc1,5.2,x,x,x,x,x

# High-throughput results: PubChem BioAssay, Broad Institute
